Screens from PubChem.
The full list was thinned out, with hits kept by preference.
TTR transcr act = increases transthyretin transcription; AID 1117267; hit rate 1.3% among 92,000; activation, % at 16.7 µM; SH-SY5Y TTR promoter Gaussia luciferase, luminescence; 100% = recombinant luciferase protein wells;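 active means activation above the mean of all tested compounds plus 3 SD, cut at about 9.5% in these data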;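 further: cells exposed to compounds for one day before reading; 0% = median of all test compound wells on the plate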
HuH7 TTR inh = counter-screen for TTR activators: TTR transcription inhibitors in HuH7 cells; shares compounds with TTR transcr act; HuH7 TTR promoter-Gaussia luciferase reporter, luminescence; inhibition, % at 16.7 µM; hit rate 4% among 1,100;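 active means average inhibition above the solvent-only control wells' mean plus 3 SD, cut at about 15% in these data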;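 further: 0% = cells with DMSO only and 100% = cells with inhibitor control FD; inhibitors lower well luminescence so higher value means more inhibition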
TTR up confirm = human TTR transcription activation, confirmation. AID 1117280. activation, % at 16.7 µM. shares compounds with TTR transcr act. SHSY5Y TTR promoter Gaussia luciferase, luminescence; 100% = purified Lucia enzyme wells, no cells. 1,100 tested, under 10 active;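 active means mean activation above a set limit taken from the earlier primary screen, cut at about 11% in these data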;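 further: 0% = DMSO-treated cells and 100% = recombinant Lucia luciferase without cells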
Numbers without * were called inactive.

SMILES | TTR transcr act | others
CCOC(=O)CSc1nc(-c2ccncc2)ccc1C#N | 24* | HuH7 TTR inh=-1;TTR up confirm=-1
CCN(C(=O)c1ccc(Cl)c([N+](=O)[O-])c1)c1ccccc1 | 1
Cc1cc2nc(-c3ccc(F)cc3)c(Cc3ccccc3)n2c(C)c1Br | 0
CN1/C(=C/C2CC(=O)N(c3cccc4ccccc34)C2=O)C(C)(C)c2ccccc21 (stereo not drawn) | -2
CCn1c(=O)cc(SCC(=O)N2CCN(Cc3ccc4c(c3)OCO4)CC2)c2ccccc21 | 1
Fc1ccc(CSc2nnc(-c3cccs3)o2)cc1 | 10* | HuH7 TTR inh=-14;TTR up confirm=0
Cc1ccc(C#N)c(SCc2cc3c(cc2Cl)OCO3)n1 | 6
COC(=O)[C@]12C[C@H](CC(=O)NCCCCc3ccccc3)C(=O)N(Cc3ccco3)C1=C[C@H](C1CCCC1)O[C@@H]2C | 2
COC(=O)[C@H](CCSC)NC(=O)NCc1ccccn1 | 19* | HuH7 TTR inh=-17;TTR up confirm=1
COc1ccc(NC(=O)CCc2c(C)nn(-c3ccc(N4CCOCC4)nn3)c2C)cc1 | 12* | HuH7 TTR inh=-6;TTR up confirm=1
CCn1c(=O)n2n(c1=O)[C@]1(C=C(C)C2)CN(Cc2ccc(OC)cc2OC)C(NC(=O)c2ccccc2)=N1 | 1
COC(=O)CSc1nnc(-c2ccc(OC)c(OC)c2)o1 | 3
COc1ccc(-n2c(SCC(=O)Nc3cc(C)on3)nc3c([nH]c4ccccc43)c2=O)cc1 | -1
O=C(COC(=O)c1ccccn1)Nc1cccc(Cl)c1Cl | 2
CCN1C(=O)[C@H]2[C@H]3CN=C(SCc4ccc(C(=O)OC)cc4)N3[C@@](Cc3ccccc3)(C(=O)OC)[C@H]2C1=O | -1
O=C(Nc1nc2c(Br)cccc2s1)c1ccc2c(c1)OCCO2 | -3
C[C@@H]1CCN(C2CC2)S(=O)(=O)c2c(cccc2N2CCC[C@@H]2C)O1 | 0
Clc1cc(Cl)cc(CNC2CCC23CCCCC3)c1 (stereo not drawn) | 1
Cc1ccc(CN[C@@H]2CC[C@@]34CCCN3C(=O)CCC[C@H]4C2)cc1 | 9
C=CCCC[C@H]1OC(=O)[C@H](C)NC(=O)[C@H](C(C)C)NC(=O)[C@@H]2CCCN2C(=O)[C@H](Cc2ccccc2)OC(=O)[C@@H](C(C)C)N(C)C(=O)[C@H](C(C)C)NC(=O)C1(C)C | 2
COC(=O)c1cnc(NNS(=O)(=O)c2ccc(Cl)cc2)nc1C(F)(F)F | 11* | HuH7 TTR inh=-14;TTR up confirm=-1
COc1ccccc1OCCN1C(=O)S/C(=C\c2ccco2)C1=O | 10* | HuH7 TTR inh=-13;TTR up confirm=0
Cc1cc(-c2ccccc2)nc(Oc2ccc(C(C)(C)C)cc2)c1S(C)(=O)=O | -2
O=C(OCc1cn(Cc2ccccc2C(F)(F)F)nn1)N1CCOCC1 | 3
CCCNC(=O)c1csc(Nc2cccc3ccccc23)n1 | 0
SMILES | TTR transcr act | others
O=C1C2C3C=CC(C3)C2C(=O)N1c1ccc(-c2nc(-c3ccccc3)nc3ccccc23)cc1 (stereo not drawn) | -1
CC(=O)N1c2ccccc2NC2=C(C(=O)CCC2)C1c1cccnc1 (stereo not drawn) | -1
Cc1ccccc1NC(=O)/C(=C\c1cccs1)NC(=O)c1ccco1 | 2
Cc1ccc(S(=O)(=O)n2c(N)nc3cc(C)c(C)cc32)cc1 | 2
CCCCCCC(=O)Oc1cccc(C2=CC(=O)CC(C)(C)C2=O)c1 | 9.7* | HuH7 TTR inh=0;TTR up confirm=0
O=C(Cc1ccccc1)NN1C(=O)C2C3C=CC(C4CC34)C2C1=O (stereo not drawn) | 10* | HuH7 TTR inh=-13;TTR up confirm=-1
CC1(C)CC(=O)C=C(c2ccc(CO)cc2)C1=O | 0
Cc1ccc(CNC(=O)c2ccc(N3CCC4(CC3)CC(c3ccccc3)=NO4)c(NC(=O)c3ccco3)c2)cc1 | -1
CCC(CC)NC(=O)CSc1nnc(-c2ccc(OC)cc2)n1C(C)C | 1
O=C(NCc1cccc(Cl)c1)c1ccc(-c2csnn2)cc1 | 0
O=C(COC(=O)c1ccccn1)NCCc1ccc(Cl)cc1 | 11* | HuH7 TTR inh=-8;TTR up confirm=0
CCCCn1nc2cc(C(=O)NCCc3cccs3)ccc2c1OCC | -4
Cn1c2ccccc2c2ncn(Cc3ccco3)c(=O)c21 | -1
Cc1ccccc1NC(=O)CCCCCN1C(=O)[C@@H]2Cc3ccccc3CN2C1=O | -1
N#CCCN(Cc1cccnc1)C(=S)NC1CC2C=CC1C2 (stereo not drawn) | 10* | HuH7 TTR inh=-9;TTR up confirm=1
N#Cc1ccc(C(=O)NCC(c2ccco2)N2CCCCC2)cc1 (stereo not drawn) | -2
COc1ccc(CC2CCN(c3ncnc4sccc34)CC2)cc1 | -4
CC(C)(C)c1ccc(C(=O)Nc2cc(Cl)c(F)cc2C(=O)O)cc1 | -2
CC1(c2nnnn2Cc2ccccc2)CCCC(=O)N1Cc1cccs1 (stereo not drawn) | 0
CCOC(=O)C(Cc1ccccc1)CP(=O)(OC)[C@@H](C)NC(=O)OCc1ccccc1 (stereo partly drawn) | 0
O=C(CN1C(=O)NC2(CCCC2)C1=O)NC(c1ccccc1)c1ccccc1 | -1
COc1ccccc1N1CCN(S(=O)(=O)CCNC(=O)C2CCCC2)CC1 | -1
O=C(CSc1nnc(CNC(=O)c2cccc(C(F)(F)F)c2)o1)NCc1ccco1 | 4
CN1C2=N[C@@H](c3ccc4ccccc4c3)CC(=O)N2/C(=C\c2ccccc2)[C@H]1c1ccccc1 | -1
CCOC(=O)[C@]12CCCC=C1N(Cc1ccc(OC)cc1)C(=O)[C@@H]2CC(=O)NCCCOC | 0
SMILES | TTR transcr act | others
CCCCCCCCN1C(=O)N(Cc2ccc(OC)cc2)S(=O)(=O)c2ccc(F)cc21 | -1
COc1ccc(Cc2nc3ccc(C(=O)NCc4cc(C)no4)cc3o2)cc1OC | 9.9* | HuH7 TTR inh=1;TTR up confirm=0
NC(=O)C1CCN(c2nc(-c3ccc(OCc4ccccc4)cc3)cs2)CC1 | -2
CCOC(=O)CSc1nnc(-c2ccc(OC)cc2)n1CC | -1
C[C@@H]1CCN(C2CC2)S(=O)(=O)c2c(cccc2N2CCC[C@H]2C)O1 | -1
CCCC1CCC2(CCCN2CCOC(=S)Nc2cccc(Cl)c2)CC1 (stereo not drawn) | 5
Nc1[nH]c(C(=O)c2ccccc2)c(-c2ccc(Br)cc2)c1C(=O)N1CCN(CCO)CC1 | -2
O=C(C1CC1)N1CCN=C1SCc1ccccc1 | -2
CCCC1CCC2(CC1)CCC2OC(=S)Nc1cccc(Cl)c1 (stereo not drawn) | 4
COc1ccc(Cn2cc(COC(=O)NCCc3c[nH]c4ccccc34)nn2)cc1 | 2
